# Test results published in PubChem BioAssay.
# Activity calls are given as the source filed them.
# Experiments:
# [1] = tested on: Plasmodium falciparum Sir2 (PF13_0152, Sir2A); assay: Plasmodium falciparum Sir2A binding compounds – biochemical, small-molecule microarray, 635 nm fluorescence, primary screen (AID 1098); settings: fluorescence 635 nm, higher = more signal;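 also: score merges spot fluorescence intensity with its signal-to-noise ratio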
# [2] = probe aDKK1 binding to arrayed compounds – biochemical, biotinylated probe, 635/667 nm fluorescence, primary screen (AID 1099); settings: small-molecule microarray, higher = more signal;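 also: score merges 667nm spot fluorescence with signal to noise across triplicate slides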
# [3] = probe aCHRDL2 binding to arrayed compounds – biochemical, biotinylated probe, 635/667 nm fluorescence, primary screen (AID 1100); settings: small-molecule microarray, higher = more signal
# [4] = change in splice reporter luminescence, either direction, cell-based, HEK293, spliceosome inhibition project, primary screen (AID 1101); settings: HEK293 splicing luciferase reporter, 24 h, higher = more signal, called active from +8 up or from −8 down;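 also: HEK293 cells carrying a splicing-competent luciferase reporter gene; test concentration not given here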
# [5] = biological target: Fibroblast growth factor 10 (Homo sapiens) (UniProt O15520); assay: compounds binding fibroblast growth factor 10 – biochemical, small-molecule microarray, 635 nm fluorescence, primary screen (AID 1102); settings: FGF10 binding, fluorescence 635 nm, higher = more signal
# [6] = tested on: glycogen synthase kinase-3 (GSK3A per assay name; protocol says GSK3B); assay: compounds binding glycogen synthase kinase-3 – biochemical, small-molecule microarray, 635 nm fluorescence, GSK3A, primary screen (AID 1103); settings: fluorescence 635 nm, higher = more signal; also: the record names both GSK3A and GSK3B
# [7] = biological target: Epidermal growth factor receptor (Homo sapiens) (UniProt P00533); assay: compounds binding epidermal growth factor receptor – biochemical, small-molecule microarray, 635 nm fluorescence, primary screen (AID 1104); settings: EGFR binding, higher = more signal;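 also: score merges 667 nm emission intensity with spot signal to noise over triplicate slides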
# [8] = biological target: Follistatin-related protein 3 (Homo sapiens) (UniProt O95633); assay: compounds binding follistatin-related protein 3 – biochemical, small-molecule microarray, 635 nm fluorescence, primary screen (AID 1105); settings: FSTL3 binding, higher = more signal;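 also: score merges emission near 667 nm and signal to noise per printed spot across three slides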
# [9] = biological target: Dickkopf-related protein 1 (Homo sapiens) (UniProt O94907); assay: small molecules binding DKK1 protein – biochemical, small-molecule microarray, 635 nm fluorescence scan, primary screen (AID 1106); settings: higher = more signal;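 also: score merges emission near 667 nm with signal to noise over three replicate slides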
# [10] = tested on: Inhibin beta A chain (activin A); assay: small molecules binding activin A – biochemical, small-molecule microarray, 635 nm fluorescence scan, primary screen (AID 1107); settings: INHBA, higher = more signal;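 also: mouse activin A protein probed at 4.33 µg/mL on printed slides; score merges bound-protein fluorescence near 667 nm with spot signal-to-noise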
# [11] = tested on: Human papillomavirus type 1a protein E7 (residues 44-93); assay: small molecules binding HPV E7 44-93 – biochemical, small-molecule microarray, residues 44-93, 635 nm fluorescence, primary screen (AID 1108); settings: fluorescence 635 nm, higher = more signal;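 also: E7 fragment applied at 1 µg/mL in TBST for 1 h at 4 C; score combines spot fluorescence with its signal to noise ratio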
# [12] = hepatitis C replication reporter changes, two-sided – Huh7 cells, luciferase reporter, HCV replication inhibitor project, primary screen (AID 1109); settings: Huh7 HCV replicon luciferase reporter, 48 h; higher = more signal;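 also: huh7 hepatoma cells harbouring a luciferase neomycin HCV replicon reporter; luciferase luminescence as measure of HCV replicon replication; test concentration not given here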
# [13] = biological target: Left-right determination factor 2 (Homo sapiens) (UniProt O00292); assay: small molecules binding LEFTY2 protein – biochemical, small-molecule microarray, 635 nm fluorescence scan, primary screen (AID 1110); settings: higher = more signal
# [14] = biological target: Calmodulin-1 (Homo sapiens) (UniProt P0DP23); assay: small molecules binding calmodulin-1 with EGTA – biochemical, small-molecule microarray, Cy5-labelled CALM1, profiling panel (AID 1111); settings: Cy5-CALM1 binding fluorescence, higher = more signal;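 also: labelled calmodulin applied in Tris saline Tween buffer holding calcium plus EGTA and DTT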
# [15] = biological target: Calmodulin-1 (Homo sapiens) (UniProt P0DP23); assay: small molecules binding Ca-loaded calmodulin-1 – biochemical, small-molecule microarray, Cy5-labelled CALM1, plus calcium, artefact control for SMM control-protein annotation, profiling panel (AID 1112); settings: Cy5-CALM1 binding fluorescence, higher = more signal;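 also: score merges spot fluorescence with signal to noise from triplicate slides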
# [16] = probe aWnt5a binding to arrayed compounds – biochemical, biotinylated probe, 635/667 nm fluorescence, primary screen (AID 1113); settings: small-molecule microarray, higher = more signal;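 also: score merges 667 nm fluorescence intensity with signal-to-noise per printed feature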
# [17] = probe aShh binding to arrayed compounds – biochemical, biotinylated probe, 635/667 nm fluorescence, primary screen (AID 1114); settings: small-molecule microarray, higher = more signal;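 also: probe is biotin-labelled aShh protein from a stem cell growth factor screen; measures binding of labelled protein to compounds printed on the slide; score merges feature fluorescence at 667 nm with signal-to-noise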
# [18] = probe aNog binding to arrayed compounds – biochemical, biotinylated probe, 635/667 nm fluorescence, primary screen (AID 1115); settings: small-molecule microarray, higher = more signal;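 also: probe is biotinylated aNog protein used at 0.15 µg/mL for 1 h at 4 C; z-score combines 667 nm fluorescence of each spot with its signal to noise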
# [19] = biological target: Torsin-1A-interacting protein 1 (Homo sapiens) (UniProt Q5JTV8); assay: compound microarray binding of lysate hLAP1 – cell lysate, small-molecule microarray, COS7 lysate, 635/667 nm fluorescence, primary screen (AID 1116); settings: 635 nm fluorescence, higher = more signal
# [20] = biological target: Alpha-bungarotoxin (Bungarus multicinctus) (UniProt P60615); assay: compounds binding labelled alpha-BTX control protein – biochemical, small-molecule microarray, Alexa647 label, 635/667 nm fluorescence, artefact control for SMM control protein annotation, profiling panel (AID 1117); settings: alpha-BTX-A647 binding fluorescence, higher = more signal
# Sequence of Alpha-bungarotoxin (Bungarus multicinctus) (P60615 whole entry, looked up): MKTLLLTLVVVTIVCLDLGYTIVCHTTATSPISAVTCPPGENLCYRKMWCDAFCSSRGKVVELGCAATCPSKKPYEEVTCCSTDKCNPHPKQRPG
# Sequence of Torsin-1A-interacting protein 1 (Homo sapiens) (Q5JTV8 whole entry, looked up): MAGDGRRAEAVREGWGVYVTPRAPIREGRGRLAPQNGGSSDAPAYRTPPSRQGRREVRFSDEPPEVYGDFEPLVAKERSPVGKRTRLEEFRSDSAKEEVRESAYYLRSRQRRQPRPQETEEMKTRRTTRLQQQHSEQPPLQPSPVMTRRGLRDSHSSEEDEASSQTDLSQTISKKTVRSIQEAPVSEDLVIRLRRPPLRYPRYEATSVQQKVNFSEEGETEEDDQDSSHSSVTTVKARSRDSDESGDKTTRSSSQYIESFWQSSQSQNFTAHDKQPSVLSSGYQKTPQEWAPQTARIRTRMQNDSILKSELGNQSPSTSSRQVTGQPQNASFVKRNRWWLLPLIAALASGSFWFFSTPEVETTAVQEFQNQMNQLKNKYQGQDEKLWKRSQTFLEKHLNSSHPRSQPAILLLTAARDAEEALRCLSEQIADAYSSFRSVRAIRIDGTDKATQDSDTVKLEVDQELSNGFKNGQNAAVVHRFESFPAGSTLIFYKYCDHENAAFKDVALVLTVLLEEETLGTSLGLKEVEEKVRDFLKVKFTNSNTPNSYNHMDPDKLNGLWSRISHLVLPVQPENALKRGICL
# Sequence of Dickkopf-related protein 1 (Homo sapiens) (O94907 whole entry, looked up): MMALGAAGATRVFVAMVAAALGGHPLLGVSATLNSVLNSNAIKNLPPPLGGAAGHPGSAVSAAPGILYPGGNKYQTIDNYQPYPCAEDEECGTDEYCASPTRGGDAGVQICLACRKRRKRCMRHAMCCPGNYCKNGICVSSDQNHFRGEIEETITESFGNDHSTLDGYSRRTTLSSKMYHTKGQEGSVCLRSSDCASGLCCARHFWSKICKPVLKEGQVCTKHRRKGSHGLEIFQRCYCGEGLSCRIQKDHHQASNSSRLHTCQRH
# Sequence of Fibroblast growth factor 10 (Homo sapiens) (O15520 whole entry, looked up): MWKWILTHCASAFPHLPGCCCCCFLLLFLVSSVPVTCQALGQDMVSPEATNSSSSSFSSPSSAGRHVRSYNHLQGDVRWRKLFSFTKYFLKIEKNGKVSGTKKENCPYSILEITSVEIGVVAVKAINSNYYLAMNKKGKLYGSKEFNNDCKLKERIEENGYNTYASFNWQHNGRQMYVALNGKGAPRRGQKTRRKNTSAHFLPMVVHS
# Sequence of Follistatin-related protein 3 (Homo sapiens) (O95633 whole entry, looked up): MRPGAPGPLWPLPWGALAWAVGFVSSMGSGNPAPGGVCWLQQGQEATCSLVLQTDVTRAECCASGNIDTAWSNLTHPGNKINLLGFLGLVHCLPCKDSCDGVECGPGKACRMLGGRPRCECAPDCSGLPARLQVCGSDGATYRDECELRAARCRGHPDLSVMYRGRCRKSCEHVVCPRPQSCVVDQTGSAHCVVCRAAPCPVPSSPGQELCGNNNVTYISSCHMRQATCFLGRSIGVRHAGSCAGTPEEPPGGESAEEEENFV
# Sequence of Epidermal growth factor receptor (Homo sapiens) (P00533 whole entry, looked up): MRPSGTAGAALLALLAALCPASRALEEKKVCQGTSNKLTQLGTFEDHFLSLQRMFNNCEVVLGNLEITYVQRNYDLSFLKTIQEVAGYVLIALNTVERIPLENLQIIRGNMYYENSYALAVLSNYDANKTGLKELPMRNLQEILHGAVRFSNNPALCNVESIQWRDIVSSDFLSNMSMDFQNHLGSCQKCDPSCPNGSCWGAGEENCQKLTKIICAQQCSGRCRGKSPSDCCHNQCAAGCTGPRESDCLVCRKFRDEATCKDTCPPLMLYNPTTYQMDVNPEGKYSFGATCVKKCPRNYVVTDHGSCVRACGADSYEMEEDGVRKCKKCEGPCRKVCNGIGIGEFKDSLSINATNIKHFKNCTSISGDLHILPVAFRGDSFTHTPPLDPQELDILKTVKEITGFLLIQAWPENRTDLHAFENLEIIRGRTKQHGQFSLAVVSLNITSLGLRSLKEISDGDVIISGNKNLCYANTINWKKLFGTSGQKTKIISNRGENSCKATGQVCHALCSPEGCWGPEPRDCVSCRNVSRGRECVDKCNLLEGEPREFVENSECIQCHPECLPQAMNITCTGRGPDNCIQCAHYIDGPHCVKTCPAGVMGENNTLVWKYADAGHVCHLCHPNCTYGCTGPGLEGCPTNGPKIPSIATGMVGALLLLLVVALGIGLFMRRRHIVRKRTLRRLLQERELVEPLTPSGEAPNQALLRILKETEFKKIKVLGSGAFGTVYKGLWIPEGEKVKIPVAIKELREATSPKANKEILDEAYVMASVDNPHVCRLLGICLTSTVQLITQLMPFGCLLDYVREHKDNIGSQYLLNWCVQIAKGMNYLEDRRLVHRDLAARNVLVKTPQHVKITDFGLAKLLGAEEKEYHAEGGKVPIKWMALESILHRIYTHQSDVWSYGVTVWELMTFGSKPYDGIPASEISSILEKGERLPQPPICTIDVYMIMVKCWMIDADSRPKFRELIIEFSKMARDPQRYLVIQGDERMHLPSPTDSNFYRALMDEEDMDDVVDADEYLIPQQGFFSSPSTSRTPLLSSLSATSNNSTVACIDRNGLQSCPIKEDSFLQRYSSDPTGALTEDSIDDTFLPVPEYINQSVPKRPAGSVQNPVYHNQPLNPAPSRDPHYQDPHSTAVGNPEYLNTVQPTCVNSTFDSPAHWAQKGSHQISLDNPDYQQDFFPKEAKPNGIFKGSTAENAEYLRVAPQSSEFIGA
# Sequence of Left-right determination factor 2 (Homo sapiens) (O00292 whole entry, looked up): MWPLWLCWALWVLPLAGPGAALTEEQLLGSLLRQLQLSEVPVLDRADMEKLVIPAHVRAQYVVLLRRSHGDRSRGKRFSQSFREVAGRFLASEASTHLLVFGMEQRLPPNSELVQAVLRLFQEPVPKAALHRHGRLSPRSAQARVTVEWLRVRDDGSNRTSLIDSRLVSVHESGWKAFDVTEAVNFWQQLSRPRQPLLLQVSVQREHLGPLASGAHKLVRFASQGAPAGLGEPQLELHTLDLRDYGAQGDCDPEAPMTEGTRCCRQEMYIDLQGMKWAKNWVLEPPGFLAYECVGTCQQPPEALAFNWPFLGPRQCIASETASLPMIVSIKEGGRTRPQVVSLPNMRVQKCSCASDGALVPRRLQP
SMILES,composite z-score [1],composite z-score [2],composite z-score [3],z-score [4],composite z-score [5],composite z-score [6],composite z-score [7],composite z-score [8],composite z-score [9],composite z-score [10],composite z-score [11],z-score [12],composite z-score [13],composite z-score [14],composite z-score [15],composite z-score [16],composite z-score [17],composite z-score [18],composite z-score [19],composite z-score [20]
CCCC=C(CCC)[C@@H](NS(=O)(=O)c1cccc(C(F)(F)F)c1)c1ccc(C(=O)OC)cc1,0.935,1.55,1.06,-0.489 (inactive),-0.67,0.37,-1.1,-0.271,-0.553,-0.507,1.19,-0.0175,-0.81,0.266,-0.385,1.12,1.06,2.97,0.209,0.398
C[C@@H]1NC(=O)CC=C[C@@H](C)[C@@H]2C=C[C@H](O)[C@@H](COC(=O)[C@H](C)NC(=O)CC=C[C@@H](C)[C@@H]3C=C[C@H](O)[C@@H](COC1=O)O3)O2,0.231,-0.555,-0.925,-1.61 (inactive),0.544,0.217,0.418,0.632,0.849,0.0277,0.0804,0.128,0.0183,-0.417,-0.0969,-0.172,-0.426,-0.134,-0.166,-0.64
C=C(COC)/C(=C/C[C@@H](OC(C)=O)c1cccc(OCCO)c1)c1cc(C(=O)OC)ccc1OC,0.695,0.258,0.258,-0.964 (inactive),0.0556,0.0957,0.214,0.121,-0.0663,0.971,-0.307,-0.72,-0.357,-0.39,-0.0115,-0.091,-0.0289,0.717,0.505,-1.07
C=CC[C@]1(C(=O)OC)N=C(c2ccc(OCCCO)cc2)O[C@H]1c1ccccc1CN=[N+]=[N-],0.212,1.21,1.44,-1.4 (inactive),-0.404,-0.52,-0.493,-0.363,-0.795,1.31,-0.044,-1.31,-0.978,-0.643,0.369,0.0251,-0.0289,0.121,0.782,1.14
C=C[C@H](OC)[C@@H](OC(=O)Nc1ccc(SC)cc1)c1ccc(O)c(F)c1,1.03,-0.145,0.0453,-1.97 (inactive),1.01,0.0309,-0.133,0.264,-0.39,-0.433,0.998,3.8,-0.367,0.0665,-0.0093,-0.0486,0.0008,-0.443,1.31,0.358
CC(C)[C@H]1NC(=O)[C@@]23C(=O)N[C@@H](Cc4ccccc4)C2[C@H](C)[C@@]2(C)O[C@H]2C3/C=C/C/C=C\CNC(=O)[C@H](C)NC1=O (stereo not given in full),-0.949,-0.386,-0.256,0.616 (inactive),0.392,-1.37,-1.31,-0.825,-0.443,1.32,-0.473,0.631,-0.796,-0.703,-0.751,-0.284,-0.367,-0.32,-0.198,-1.12
C=CCC(OC(C)=O)[C@@H]1[C@@H](N(Cc2ccc(-c3cccc(C(F)(F)F)c3)o2)C(=O)Cc2ccc(F)cc2)c2cc(OCCCO)ccc2N1C(=O)c1ccc(-c2ccccc2)cc1 (stereo not given in full),0.18,-0.0567,0.494,-0.291 (inactive),-0.204,-0.847,-0.736,-0.198,-0.0679,1.32,-0.741,-0.583,-0.689,-0.679,0.671,-0.154,0.0899,0.172,0.14,-0.227
COC(=O)c1ccc(C#CC(NP(=O)(c2ccccc2)c2ccccc2)c2ccccc2)cc1 (stereo not given),-0.179,1.2,1.38,5.42 (inactive),0.847,-0.245,1.77,1.7,0.567,1.76,1.39,-0.173,-0.34,1.92,0.863,0.0381,-0.519,1.59,0.403,2.89
COCCCNC(=O)[C@@]1(c2ccc([N+](=O)[O-])cc2)CC(=O)N(C2CCCCC2)[C@@H]1c1ccc(CO)cc1,-0.463,-0.86,-0.67,-0.748 (inactive),0.316,0.296,-0.0545,-0.186,-0.296,-0.395,0.361,-0.558,-0.256,-0.702,-0.762,-0.418,-0.8,-0.811,-0.218,-0.374
CC(C)[Si](OCCCNS(=O)(=O)c1ccc(Br)cc1)(C(C)C)C(C)C,0.373,0.526,0.0951,-0.619 (inactive),0.831,1.18,0.742,0.753,0.673,-0.415,0.186,-2.89,0.76,1.19,-0.371,0.037,-0.0553,0.0379,0.928,-0.249
CN(C)C(=O)[C@@]1(Cc2ccccc2N=[N+]=[N-])N=C(c2ccc(OCCCO)cc2)O[C@H]1c1ccccc1CN=[N+]=[N-],1.68,1.22,1.3,-0.636 (inactive),0.689,1.21,0.0256,0.482,0.4,0.676,0.646,-2.12,0.048,2.51,1.22,0.13,0.721,1.78,3.11,2.96
COc1ccc([Si](C)(C)[C@H]2[C@H](CC(=O)N(CCO)Cc3ccccc3)O[C@@]3(C(=O)N(C)c4ccccc43)[C@@H]2C)cc1,0.624,-0.29,-0.519,-1.44 (inactive),1.19,0.25,0.631,0.996,1.05,0.92,1.3,-3.22,0.664,-0.416,-0.398,-0.0182,-0.141,-0.52,0.188,0.238
C[C@@H]1CC[C@H]2C(=O)N3CCC[C@H]3C(=O)N2[C@H]1c1ccc(Br)cc1,0.654,-0.178,-0.439,-0.931 (inactive),0.125,0.267,0.0436,0.0529,0.526,0.38,0.175,0.673,0.267,-0.243,-0.558,-0.212,-0.0769,-0.307,0.324,-0.179
CC(C)N1CC=CC23O[C@@H]4/C=C\CCCOC(=O)C4[C@H]2C(=O)N(CCCCCO)[C@@H]3C1=O (stereo not given in full),0.21,-0.195,0.632,0.0946 (inactive),-0.655,-1.42,-1.97,-1.04,-1.09,0.213,-1.46,0.0844,-1.86,-2.24,-0.226,-0.176,-0.179,0.0403,-1.04,-2.08
O=C(O)[C@@H]1Cc2c([nH]c3ccccc23)[C@@H](c2ccccc2)N1,0.0269,-0.317,-0.58,-0.333 (inactive),0.315,0.61,0.373,0.518,0.509,-0.332,0.681,-0.161,0.414,-0.106,-0.568,-0.141,-0.124,-0.013,0.3,0.236
